Test results from the supplement of paper PMC10849652.
The full data set covers some 7,900 targets. This sample favours those with a hit. About 0.6% of all pairs of compound and target were hits.

Assays:
Test in all cases: log2 fold change, soluble protein after heating vs DMSO (PISA); higher = thermal stabilisation; K562 cells, 10 uM, 30 min; active = over 0.2 and 3.5 SD of the protein, either way, in both replicates (recomputed)
[1] = compound: CS(=O)(=O)c1ccc(-c2cnc(N)c(C(=O)Nc3ccccc3)n2)cc1
Procedure, shortened: (§1)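 Quantification of soluble protein used TMTpro 16plex LC-MS/MS, with channel sums equalised. Samples were the supernatant after 21,000xg for 90 min of pooled aliquots from K562 cells (2×10^6 cells/mL) treated with 10 μM compound for 30 min, heated for 3 min over 48°C-58°C, and extracted in PBS with 0.5% NP-40 at 4°C. Values, from duplicates, describe thermal stability against control samples on a log2 fold-change scale.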

crizotinib = compound: C[C@@H](Oc1cc(-c2cnn(C3CCNCC3)c2)cnc1N)c1c(Cl)ccc(F)c1Cl [crizotinib]
Procedure, shortened: as §1

[2] = compound: C[C@@H]1COCCN1C2=NC(=NC(=C2)C3(CC3)S(=O)(=O)C)C4=C5C=CNC5=CC=C4
Procedure, shortened: as §1

[3] = compound: C[C@H](C1=CC=C(C=C1)C(=O)NC2=C3C=CNC3=NC=C2)N
Procedure, shortened: as §1

duvelisib = compound: C[C@H](Nc1ncnc2nc[nH]c12)c1cc2cccc(Cl)c2c(=O)n1-c1ccccc1 [duvelisib]
Procedure, shortened: as §1

gandotinib = compound: Cc1cc(Nc2cc(CN3CCOCC3)c3nc(C)c(Cc4ccc(Cl)cc4F)n3n2)n[nH]1 [gandotinib]
Procedure, shortened: as §1

tozasertib = compound: Cc1cc(Nc2cc(N3CCN(C)CC3)nc(Sc3ccc(NC(=O)C4CC4)cc3)n2)n[nH]1 [tozasertib]
Procedure, shortened: as §1

[4] = compound: Cc1cc(SCc2sc(-c3ccc(C(F)(F)F)cc3)nc2C)ccc1OCC(=O)O
Procedure, shortened: as §1

doramapimod = compound: Cc1ccc(-n2nc(C(C)(C)C)cc2NC(=O)Nc2ccc(OCCN3CCOCC3)c3ccccc23)cc1 [doramapimod]
Procedure, shortened: as §1

ispinesib = compound: Cc1ccc(C(=O)N(CCCN)[C@@H](c2nc3cc(Cl)ccc3c(=O)n2Cc2ccccc2)C(C)C)cc1 [ispinesib]
Procedure, shortened: as §1

[5] = compound: Cc1cccc(CC(=O)N2CCc3c2ccc(-c2cn(C)c4ncnc(N)c24)c3F)n1
Procedure, shortened: as §1

nilotinib = compound: Cc1cn(-c2cc(NC(=O)c3ccc(C)c(Nc4nccc(-c5cccnc5)n4)c3)cc(C(F)(F)F)c2)cn1 [nilotinib]
Procedure, shortened: as §1

[6] = compound: Cc1nc(Nc2n[nH]c3c2CN(C(=O)N[C@H](CN(C)C)c2ccccc2)C3(C)C)c2sccc2n1
Procedure, shortened: as §1

dasatinib = compound: Cc1nc(Nc2ncc(C(=O)Nc3c(C)cccc3Cl)s2)cc(N2CCN(CCO)CC2)n1 [dasatinib]
Procedure, shortened: as §1

[7] = compound: Cc1ncc(-c2ccnc(Nc3ccc(S(C)(=O)=O)cc3)n2)n1C(C)C
Procedure, shortened: as §1

[8] = compound: Cn1cc(-c2ccc3c(c2)CCN3C(=O)Cc2cccc(C(F)(F)F)c2)c2c(N)ncnc21
Procedure, shortened: as §1

[9] = compound: Cn1cc(-c2ccc3nnc(C(F)(F)c4ccc5ncccc5c4)n3n2)cn1
Procedure, shortened: as §1

tipifarnib = compound: Cn1cncc1[C@@](N)(c1ccc(Cl)cc1)c1ccc2c(c1)c(-c1cccc(Cl)c1)cc(=O)n2C [tipifarnib]
Procedure, shortened: as §1

bafetinib = compound: Cc1ccc(NC(=O)c2ccc(CN3CC[C@H](N(C)C)C3)c(C(F)(F)F)c2)cc1Nc1nccc(-c2cncnc2)n1 [bafetinib]
Procedure, shortened: as §1

mubritinib = compound: FC(F)(F)c1ccc(/C=C/c2nc(COc3ccc(CCCCn4ccnn4)cc3)co2)cc1 [mubritinib]
Procedure, shortened: as §1

Measured: log2 fold change

CASP9 (UniProt P55211)
inactive: [1] 0.088 | crizotinib 0.002 | [2] 0.014 | [3] 0.014 | duvelisib 0.104 | gandotinib -0.152 | tozasertib 0.138 | [4] 0.064 | doramapimod 0.05 | ispinesib 0.037 | [5] 0.037 | nilotinib -0.013 | [6] -0.136 | dasatinib -0.075 | [7] 0 | [8] -0.276 | [9] -0.004 | tipifarnib 0.003

CNOT4 isoform 6 (UniProt O95628)
inactive: [1] 0.007 | crizotinib 0.031 | [2] 0.056 | [3] -0.076 | duvelisib 0.06 | gandotinib -0.005 | tozasertib -0.009 | [4] 0.014 | doramapimod -0.02 | ispinesib 0.066 | bafetinib -0.088 | [5] -0.036 | nilotinib -0.024 | [6] -0.042 | dasatinib -0.034 | [7] -0.003 | [8] 0.021 | [9] 0.033 | tipifarnib 0.027 | mubritinib 0.023

C16orf58 (UniProt Q96GQ5)
inactive: [1] 0.011 | crizotinib -0.057 | [2] 0.126 | [3] 0 | duvelisib 0.044 | gandotinib -0.08 | tozasertib -0.028 | [4] -0.035 | doramapimod 0.006 | bafetinib -0.112 | [5] 0.052 | nilotinib -0.036 | [6] 0.029 | dasatinib -0.046 | [7] -0.01 | [8] 0.084 | [9] 0.012 | tipifarnib 0.003 | mubritinib 0.021
active: ispinesib -0.309

CSE1L (UniProt P55060)
inactive: [1] 0.008 | crizotinib -0.063 | [2] 0.083 | [3] -0.067 | duvelisib 0.01 | gandotinib -0.174 | tozasertib 0.066 | [4] 0.024 | doramapimod -0.027 | ispinesib -0.003 | bafetinib -0.041 | [5] 0.039 | nilotinib -0.066 | [6] -0.026 | dasatinib -0.08 | [7] 0.012 | [8] -0.005 | [9] 0.007 | tipifarnib -0.101 | mubritinib 0.068

COQ9 (UniProt O75208)
Chain of UniProt O75208 (O75208 whole entry, looked up): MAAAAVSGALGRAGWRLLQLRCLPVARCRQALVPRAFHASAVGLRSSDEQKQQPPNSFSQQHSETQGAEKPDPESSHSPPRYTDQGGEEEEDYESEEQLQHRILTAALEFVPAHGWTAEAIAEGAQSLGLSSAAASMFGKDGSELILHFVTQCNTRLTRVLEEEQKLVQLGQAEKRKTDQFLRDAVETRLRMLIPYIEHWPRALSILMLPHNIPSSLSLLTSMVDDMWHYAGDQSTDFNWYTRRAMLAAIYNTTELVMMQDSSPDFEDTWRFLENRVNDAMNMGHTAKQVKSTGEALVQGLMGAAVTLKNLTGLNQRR
inactive: [1] 0.02 | crizotinib -0.067 | [2] 0.03 | [3] -0.064 | duvelisib -0.043 | gandotinib -0.029 | tozasertib 0.009 | [4] 0.032 | doramapimod -0.079 | ispinesib -0.055 | bafetinib -0.124 | [5] 0.074 | nilotinib -0.06 | [6] -0.035 | dasatinib -0.147 | [7] 0.001 | [8] 0.052 | [9] 0.028 | tipifarnib -0.068 | mubritinib -0.04

CDK6 (UniProt Q00534)
Chain of UniProt Q00534 (Q00534 whole entry, looked up): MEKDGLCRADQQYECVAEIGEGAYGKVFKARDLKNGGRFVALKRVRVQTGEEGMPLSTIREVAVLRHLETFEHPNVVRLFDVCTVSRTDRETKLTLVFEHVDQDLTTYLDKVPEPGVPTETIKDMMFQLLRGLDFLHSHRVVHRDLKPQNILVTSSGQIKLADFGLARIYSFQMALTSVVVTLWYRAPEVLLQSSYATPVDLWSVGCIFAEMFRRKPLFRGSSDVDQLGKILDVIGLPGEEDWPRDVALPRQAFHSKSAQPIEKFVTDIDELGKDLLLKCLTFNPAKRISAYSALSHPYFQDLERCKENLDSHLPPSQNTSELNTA
inactive: [1] 0.062 | crizotinib -0.033 | [2] -0.042 | [3] -0.004 | duvelisib 0.033 | gandotinib -0.009 | tozasertib 0.001 | [4] -0.012 | doramapimod 0.018 | ispinesib 0.024 | bafetinib -0.017 | [5] -0.002 | nilotinib -0.021 | [6] -0.079 | dasatinib -0.01 | [7] 0.081 | [8] -0.019 | [9] -0.033 | tipifarnib -0.043 | mubritinib 0.012

CCAR2 isoform 2 (UniProt Q8N163)
Chain of UniProt Q8N163 (Q8N163 whole entry, looked up): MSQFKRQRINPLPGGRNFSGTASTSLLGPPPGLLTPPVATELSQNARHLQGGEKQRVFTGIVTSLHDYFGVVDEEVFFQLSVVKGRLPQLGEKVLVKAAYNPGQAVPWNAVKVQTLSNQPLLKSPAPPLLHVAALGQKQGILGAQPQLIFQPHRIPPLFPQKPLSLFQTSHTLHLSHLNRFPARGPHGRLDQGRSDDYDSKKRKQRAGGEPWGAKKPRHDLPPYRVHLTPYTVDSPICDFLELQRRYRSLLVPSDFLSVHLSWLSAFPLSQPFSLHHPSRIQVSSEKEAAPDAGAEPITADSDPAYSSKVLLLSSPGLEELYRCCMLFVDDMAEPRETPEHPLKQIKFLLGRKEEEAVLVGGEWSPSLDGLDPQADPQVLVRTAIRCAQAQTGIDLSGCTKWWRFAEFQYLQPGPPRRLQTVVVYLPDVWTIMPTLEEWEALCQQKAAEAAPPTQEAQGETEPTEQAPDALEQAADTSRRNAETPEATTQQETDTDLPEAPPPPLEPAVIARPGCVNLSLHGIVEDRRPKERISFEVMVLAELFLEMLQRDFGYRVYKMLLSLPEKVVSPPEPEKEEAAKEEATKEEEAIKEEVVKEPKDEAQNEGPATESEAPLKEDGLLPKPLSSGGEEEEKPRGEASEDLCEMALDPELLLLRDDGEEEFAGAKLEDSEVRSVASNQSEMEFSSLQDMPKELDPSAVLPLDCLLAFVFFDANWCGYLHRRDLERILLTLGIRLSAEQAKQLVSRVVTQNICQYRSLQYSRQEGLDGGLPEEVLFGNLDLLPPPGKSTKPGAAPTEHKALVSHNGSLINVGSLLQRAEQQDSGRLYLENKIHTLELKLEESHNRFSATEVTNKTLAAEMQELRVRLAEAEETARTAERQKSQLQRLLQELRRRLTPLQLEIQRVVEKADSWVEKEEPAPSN
inactive: [1] -0.037 | crizotinib 0.024 | [2] 0.046 | [3] 0.011 | duvelisib -0.001 | gandotinib -0.093 | tozasertib 0.103 | [4] 0.169 | doramapimod -0.009 | ispinesib -0.063 | bafetinib 0.007 | [5] 0.01 | nilotinib -0.053 | [6] -0.023 | dasatinib -0.176 | [7] -0.157 | [8] -0.009 | [9] 0.042 | tipifarnib 0.011 | mubritinib 0.031

CENPE (UniProt Q02224)
inactive: [1] 0.231 | crizotinib -0.018 | [3] -0.908 | duvelisib -0.563 | gandotinib 0.052 | tozasertib -0.155 | [4] 0.24 | doramapimod 0.108 | ispinesib -0.321 | bafetinib 0.143 | [5] 0.069 | dasatinib -0.35 | [8] 0.14 | [9] -0.123 | tipifarnib -0.033

C6orf120 (UniProt Q7Z4R8)
Chain of UniProt Q7Z4R8 (Q7Z4R8 whole entry, looked up): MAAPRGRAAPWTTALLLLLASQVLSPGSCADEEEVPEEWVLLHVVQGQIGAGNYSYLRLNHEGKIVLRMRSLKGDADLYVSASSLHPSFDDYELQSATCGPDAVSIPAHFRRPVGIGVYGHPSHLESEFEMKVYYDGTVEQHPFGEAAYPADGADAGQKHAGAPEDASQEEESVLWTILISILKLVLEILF
inactive: [1] 0.069 | crizotinib -0.04 | duvelisib -0.052 | tozasertib -0.032 | [4] 0.113 | doramapimod 0.134 | ispinesib -0.07 | bafetinib -0.145 | nilotinib -0.045 | [6] 0.044 | dasatinib 0.029 | [7] -0.048 | [9] -0.032 | tipifarnib 0.026

C1D (UniProt Q13901)
inactive: [1] -0.073 | crizotinib 0.06 | [2] -0.107 | gandotinib 0.01 | tozasertib 0.005 | doramapimod -0.089 | ispinesib 0.007 | bafetinib -0.026 | [5] -0.013 | nilotinib 0.059 | [6] -0.074 | [7] -0.027 | [9] 0.018 | tipifarnib 0.151 | mubritinib 0.132

CRLS1 (UniProt Q9UJA2)
Chain of UniProt Q9UJA2 (Q9UJA2 whole entry, looked up): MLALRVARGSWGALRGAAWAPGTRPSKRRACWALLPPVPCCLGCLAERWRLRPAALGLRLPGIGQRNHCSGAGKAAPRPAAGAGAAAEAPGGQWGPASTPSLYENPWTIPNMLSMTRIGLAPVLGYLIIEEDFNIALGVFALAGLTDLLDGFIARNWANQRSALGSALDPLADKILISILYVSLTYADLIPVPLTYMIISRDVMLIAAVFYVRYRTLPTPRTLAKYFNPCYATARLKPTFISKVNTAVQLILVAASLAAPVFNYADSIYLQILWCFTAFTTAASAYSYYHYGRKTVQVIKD
inactive: [1] -0.228 | crizotinib 0.02 | [3] -0.047 | duvelisib -0.025 | gandotinib -0.083 | tozasertib 0 | [4] 0.05 | doramapimod 0.023 | [5] 0.012 | nilotinib 0.01 | [6] -0.064 | dasatinib 0.101 | [7] 0.056 | [8] -0.002 | tipifarnib -0.138 | mubritinib 0.007

CHAF1A (UniProt Q13111)
Chain of UniProt Q13111 (Q13111 whole entry, looked up): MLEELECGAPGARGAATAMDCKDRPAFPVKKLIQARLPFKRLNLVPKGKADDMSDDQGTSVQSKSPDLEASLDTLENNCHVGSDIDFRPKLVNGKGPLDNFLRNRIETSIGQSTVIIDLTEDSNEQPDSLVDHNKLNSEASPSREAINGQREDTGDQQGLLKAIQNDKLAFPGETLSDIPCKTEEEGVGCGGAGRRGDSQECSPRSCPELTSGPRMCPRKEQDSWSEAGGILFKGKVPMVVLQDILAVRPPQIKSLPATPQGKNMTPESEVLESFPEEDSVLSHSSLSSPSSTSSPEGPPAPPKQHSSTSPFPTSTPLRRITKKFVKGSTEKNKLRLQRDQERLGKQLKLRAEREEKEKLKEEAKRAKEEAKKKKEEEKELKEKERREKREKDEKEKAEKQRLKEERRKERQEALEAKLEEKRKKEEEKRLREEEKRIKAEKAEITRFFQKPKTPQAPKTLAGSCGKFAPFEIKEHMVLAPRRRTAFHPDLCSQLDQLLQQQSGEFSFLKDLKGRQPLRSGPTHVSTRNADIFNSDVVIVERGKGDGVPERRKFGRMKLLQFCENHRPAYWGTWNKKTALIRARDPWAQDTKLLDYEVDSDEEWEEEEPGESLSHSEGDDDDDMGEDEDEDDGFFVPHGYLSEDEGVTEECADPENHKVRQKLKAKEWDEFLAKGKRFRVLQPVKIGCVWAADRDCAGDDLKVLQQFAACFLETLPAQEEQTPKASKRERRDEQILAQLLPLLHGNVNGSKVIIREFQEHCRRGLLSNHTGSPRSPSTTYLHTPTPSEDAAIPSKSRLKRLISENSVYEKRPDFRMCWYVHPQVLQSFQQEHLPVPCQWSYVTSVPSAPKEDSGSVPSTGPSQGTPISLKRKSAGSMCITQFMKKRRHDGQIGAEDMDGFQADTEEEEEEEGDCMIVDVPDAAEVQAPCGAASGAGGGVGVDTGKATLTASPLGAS
inactive: [1] -0.015 | crizotinib 0.058 | [2] -0.058 | [3] 0.15 | duvelisib 0.051 | gandotinib -0.035 | [4] -0.04 | doramapimod 0.025 | ispinesib -0.098 | bafetinib -0.154 | [5] -0.04 | nilotinib 0.053 | [6] 0.047 | dasatinib 0.016 | [7] -0.074 | [8] 0.006 | [9] 0.002 | tipifarnib 0.015 | mubritinib 0.034

CHST11 (UniProt Q9NPF2)
inactive: [1] 0.056 | crizotinib -0.106 | [2] -0.037 | [3] 0.019 | gandotinib 0.029 | tozasertib -0.033 | doramapimod 0.087 | ispinesib -0.068 | bafetinib -0.01 | [5] -0.117 | nilotinib 0.049 | [6] -0.026 | [7] 0.008 | [8] 0.039 | [9] -0.249 | tipifarnib -0.012 | mubritinib -0.064

C22orf39 (UniProt Q6P5X5)
Chain of UniProt Q6P5X5 (Q6P5X5 whole entry, looked up): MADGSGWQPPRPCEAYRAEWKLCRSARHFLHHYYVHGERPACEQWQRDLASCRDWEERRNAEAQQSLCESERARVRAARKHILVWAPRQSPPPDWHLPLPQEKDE
inactive: [1] 0.075 | crizotinib -0.303 | [2] 0.06 | [3] -0.057 | duvelisib 0 | tozasertib 0.096 | [4] -0.135 | doramapimod 0.072 | ispinesib -0.207 | bafetinib -0.04 | nilotinib -0.07 | [6] 0.038 | dasatinib -0.232 | [7] -0.12 | [8] -0.036 | [9] 0.031 | tipifarnib -0.071 | mubritinib 0.031

CHPT1 (UniProt Q8WUD6)
Chain of UniProt Q8WUD6 (Q8WUD6 whole entry, looked up): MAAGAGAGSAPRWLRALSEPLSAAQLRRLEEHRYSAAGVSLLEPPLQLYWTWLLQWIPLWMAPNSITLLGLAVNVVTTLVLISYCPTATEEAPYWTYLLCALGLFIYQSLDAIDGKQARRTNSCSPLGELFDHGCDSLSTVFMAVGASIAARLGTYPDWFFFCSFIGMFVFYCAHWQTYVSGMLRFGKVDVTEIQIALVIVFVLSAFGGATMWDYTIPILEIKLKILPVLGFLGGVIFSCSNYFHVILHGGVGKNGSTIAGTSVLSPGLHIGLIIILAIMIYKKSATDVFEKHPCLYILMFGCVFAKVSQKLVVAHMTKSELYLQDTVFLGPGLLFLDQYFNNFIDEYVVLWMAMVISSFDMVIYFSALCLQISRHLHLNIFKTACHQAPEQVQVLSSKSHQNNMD
inactive: [1] 0.064 | [2] -0.07 | [3] 0.023 | duvelisib 0.025 | gandotinib 0.038 | tozasertib -0.016 | [4] 0.015 | [5] 0.197 | nilotinib -0.596 | [6] -0.029 | dasatinib -0.074 | [7] -0.017 | [8] 0.011 | [9] -0.027 | tipifarnib -0.192 | mubritinib 0.387
active: ispinesib -1.09

C19orf54 (UniProt Q5BKX5)
Chain of UniProt Q5BKX5 (Q5BKX5 whole entry, looked up): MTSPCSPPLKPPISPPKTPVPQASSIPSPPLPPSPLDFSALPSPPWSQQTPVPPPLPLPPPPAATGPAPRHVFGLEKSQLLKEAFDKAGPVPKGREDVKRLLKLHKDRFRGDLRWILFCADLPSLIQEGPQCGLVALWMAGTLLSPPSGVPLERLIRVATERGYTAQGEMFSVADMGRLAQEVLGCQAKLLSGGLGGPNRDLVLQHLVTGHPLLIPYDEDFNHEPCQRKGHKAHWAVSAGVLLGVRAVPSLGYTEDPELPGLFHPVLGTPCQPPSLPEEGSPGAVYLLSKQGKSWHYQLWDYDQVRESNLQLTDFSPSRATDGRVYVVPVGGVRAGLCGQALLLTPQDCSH
inactive: [1] -0.026 | crizotinib 0.025 | [2] 0.182 | [3] 0.127 | duvelisib 0.072 | gandotinib -0.073 | tozasertib 0.006 | [4] 0.032 | doramapimod -0.061 | ispinesib -0.091 | [5] 0.007 | dasatinib -0.175 | [8] 0.03 | [9] 0.14 | tipifarnib 0.013

CEP128 (UniProt Q6ZU80)
Chain of UniProt Q6ZU80 (Q6ZU80 whole entry, looked up): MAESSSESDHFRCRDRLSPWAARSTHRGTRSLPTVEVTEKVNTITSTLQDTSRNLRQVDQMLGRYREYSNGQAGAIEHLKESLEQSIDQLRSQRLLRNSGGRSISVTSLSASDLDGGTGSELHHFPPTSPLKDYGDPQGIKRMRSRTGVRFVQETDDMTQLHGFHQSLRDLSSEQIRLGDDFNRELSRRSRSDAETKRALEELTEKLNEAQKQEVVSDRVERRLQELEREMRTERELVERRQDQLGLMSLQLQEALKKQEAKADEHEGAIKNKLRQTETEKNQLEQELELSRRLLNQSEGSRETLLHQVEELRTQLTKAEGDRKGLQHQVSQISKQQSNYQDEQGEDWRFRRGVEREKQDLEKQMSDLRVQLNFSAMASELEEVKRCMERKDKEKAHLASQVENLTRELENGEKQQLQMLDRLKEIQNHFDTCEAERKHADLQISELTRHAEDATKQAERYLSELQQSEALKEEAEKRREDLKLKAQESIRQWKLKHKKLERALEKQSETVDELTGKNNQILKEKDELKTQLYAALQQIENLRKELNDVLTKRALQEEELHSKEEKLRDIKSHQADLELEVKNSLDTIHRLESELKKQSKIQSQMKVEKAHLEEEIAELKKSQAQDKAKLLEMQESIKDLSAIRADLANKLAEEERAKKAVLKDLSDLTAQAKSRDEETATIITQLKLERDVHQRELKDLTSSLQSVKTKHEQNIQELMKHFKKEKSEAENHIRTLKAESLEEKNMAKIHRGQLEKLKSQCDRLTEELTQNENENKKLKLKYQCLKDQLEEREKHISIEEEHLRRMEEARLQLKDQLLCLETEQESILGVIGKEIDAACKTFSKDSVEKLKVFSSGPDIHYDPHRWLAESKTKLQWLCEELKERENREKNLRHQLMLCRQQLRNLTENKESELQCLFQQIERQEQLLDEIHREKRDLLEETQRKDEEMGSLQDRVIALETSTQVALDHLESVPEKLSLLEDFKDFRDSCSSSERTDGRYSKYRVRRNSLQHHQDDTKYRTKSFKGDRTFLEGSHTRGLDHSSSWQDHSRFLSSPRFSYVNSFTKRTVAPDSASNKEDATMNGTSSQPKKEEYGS
inactive: [1] 0.093 | crizotinib 0.056 | [3] 0.157 | duvelisib 0.183 | tozasertib 0.041 | [4] -0.07 | doramapimod 0.102 | bafetinib -0.186 | dasatinib 0.046 | [8] -0.026 | tipifarnib -0.016 | mubritinib 0.143

CRTC2 (UniProt Q53ET0)
inactive: [1] -0.02 | crizotinib -0.077 | [2] 0.08 | tozasertib -0.057 | doramapimod 0.062 | ispinesib 0.012 | bafetinib -0.035 | nilotinib 0.038 | [6] 0.01 | [7] -0.094 | [9] -0.081 | tipifarnib -0.092 | mubritinib 0.022

CD84 (UniProt Q9UIB8)
inactive: [1] 0.049 | [2] -0.201 | [3] -0.149 | duvelisib 0.036 | tozasertib -0.055 | [4] 0.056 | dasatinib 0.169 | [8] -0.117
